The source of these data is PubChem BioAssay AID485358 (National Center for Advancing Translational Sciences (NCATS), 2010).

SMILES strings stand for the structures. Where “and” joins values, the source holds several entries; their conditions need not be identical. Equal entries are not always repeated. Hit rate of the full screen: of about 340,000 compounds, about 1,800 (0.53%) were called active. For the sample, actives were picked, then their nearest neighbours and some compounds at random. Unmarked numbers belong to inactive results.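 How the source made its calls: active means activation over 3 SD above normal in the single-dose calcium agonist read (cut at about 30% in these data); inactive means the rest.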

D(2) dopamine receptor (Homo sapiens), sequence (P14416 whole entry, looked up): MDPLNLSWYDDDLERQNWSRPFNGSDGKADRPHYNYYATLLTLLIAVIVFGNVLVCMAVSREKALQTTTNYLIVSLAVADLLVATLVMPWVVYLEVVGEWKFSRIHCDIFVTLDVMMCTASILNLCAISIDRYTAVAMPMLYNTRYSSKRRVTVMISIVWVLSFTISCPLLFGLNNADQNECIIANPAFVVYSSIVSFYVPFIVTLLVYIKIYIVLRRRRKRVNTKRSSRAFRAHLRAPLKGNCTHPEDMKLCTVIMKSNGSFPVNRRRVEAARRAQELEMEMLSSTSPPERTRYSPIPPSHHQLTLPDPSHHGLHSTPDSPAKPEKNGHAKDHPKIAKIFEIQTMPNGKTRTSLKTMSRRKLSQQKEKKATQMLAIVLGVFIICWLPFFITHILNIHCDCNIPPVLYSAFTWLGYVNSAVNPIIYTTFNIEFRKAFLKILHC

The experiment has as its target D(2) dopamine receptor (Homo sapiens) (UniProt P14416). Briefly: HTS Assay for Allosteric Agonists of the Human D2 Dopamine Receptor: Primary Screen for Agonists. Further: 0% is about no effect. To be noted: HEK293 T-REx D2 cells, calcium flux agonist mode; at 2 µM; stronger effect = higher value. In short, it runs like this: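 Agonism scored from kinetic calcium signal (1 read/sec, 180 s) following compound pin transfer, after a 10 s baseline. Cells: HEK293 Trex line expressing inducible D2 receptor coupled to calcium, dye-loaded after overnight culture at 30 C.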
(Calcium flux is commonly read through the fluorescence of an indicator in the cells.)
Regarding `CCC1(c2ccccc2)NC(=O)N(CC(=O)c2ccc3c(c2)OCO3)C1=O` (stereo not drawn), the activation was 0.171%.

As to `Cc1cc(C)cc(NC(=O)CSc2oc(-c3ccccc3)nc2S(=O)(=O)c2ccc(Cl)cc2)c1`, the activation was -0.364%.

As for `C=CCSc1nc2c(c(=O)[nH]c(=O)n2C)n1Cc1ccccc1`, the activation is -0.578%.

As to `COc1ccc(CCNC(=O)C(=O)NCC(c2ccco2)S(=O)(=O)c2cccs2)cc1OC` (stereo not drawn), the activation was 0.136%.

For `O=C(c1ccco1)N1CCN(C(=O)c2ccc(COc3ccc(F)cc3)o2)CC1`, the activation was -1.15%.

Take `O=C(COc1coc(CN2CCN(c3ccccc3)CC2)cc1=O)Nc1ccccc1F`: the activation is 45.8% (active).

On to `COc1ccccc1-c1cc2nc(C)c(CCC(=O)O)c(C)n2n1`, for which the activation was 0.732%.

For the compound `Cc1ccccc1Nc1nc(N)nc(CSc2nnc3ccccn23)n1`, the activation is 0.185%.

As to `COc1cc(OC)c(OC)cc1/C=C/c1nc2ccccc2c(=O)n1-c1ccc(Br)c(C)c1`, the activation is 1.46%.

For the compound `O=C(NCc1ccccc1)C1CCN(S(=O)(=O)c2ccc3[nH]c(=O)ccc3c2)CC1`, the activation was -1.06%.

For `O=C(NCc1ccccc1Cl)c1ccc2c(=O)n(CC3CCCO3)c(=S)[nH]c2c1` (stereo not drawn), the activation was -2.85%.

Turning to `Cc1ccc(O)c(-c2cc(C(=O)Nc3c(C)n(C)n(-c4ccccc4)c3=O)[nH]n2)c1`, the activation is 34.8% (active).

Regarding `C=CCc1ccccc1OCC(O)CN1CCN(CCO)CC1` (stereo not drawn), the activation is -1.83%.

Consider `Cc1cccc(S(=O)(=O)c2cn(Cc3ccccc3)c3cc(N4CCOCC4)c(F)cc3c2=O)c1`, for which the activation is -0.108%.

With `O=C(CN1CCN(c2ncccn2)CC1)Nc1ccccc1C(F)(F)F`, the activation is 57.8% (active).

As for `CCO[C@@H]1OC(C(=O)NCc2nc3ccccc3[nH]2)=C[C@H](C2CCCCC2)[C@H]1CCCO`, the activation was -0.239%.

As for `Cc1c(CC(=O)N2CCN(C(=O)C3COc4ccccc4O3)CC2)c(=O)oc2c(O)c(O)ccc12` (stereo not drawn), the activation is 86.6% (active).

Regarding `COc1ccc(CN2CC(C(=O)NCCN3CCN(c4ccccc4F)CC3)CC2=O)cc1` (stereo not drawn), the activation is 0.792%.

With `CC(C)c1ccc(OCC(O)CN2CCN(c3ccccn3)CC2)cc1` (stereo not drawn), the activation is 66.2% (active).

Turning to `CCC(CC)NC(=O)/C=C/c1cccc([N+](=O)[O-])c1`, the activation was 55.2% (active).

On to `CCn1c(=O)cc(OCC(=O)NCCCN2CCN(c3cccc(Cl)c3)CC2)c2ccccc21`, for which the activation was 72.9% (active).

Consider `Cc1ccc2[nH]c(=O)c(CN3CCCCC3)c(-c3ccccc3)c2c1`, for which the activation was 16.6%.

In the case of `Cn1ccc2cc(S(=O)(=O)N3CCCC(C(=O)NCc4ccccc4F)C3)ccc21` (stereo not drawn), the activation is -0.715%.

`CS(=O)(=O)N1CCN(CC(=O)NC2CCCC2)CC1`: the activation was -0.0909%.

As to `CCCCN1C(=O)c2[nH]nc(-c3ccccc3O)c2C1c1cccc(OCc2ccccc2)c1` (stereo not drawn), the activation is -0.42%.

In the case of `O=C(NCCCc1ccccc1)C1CCC(=O)N(CCc2ccc(Cl)cc2)C1` (stereo not drawn), the activation was -1.17%.

Consider `O=C(CC1NCCNC1=O)Nc1cc(Cl)cc(Cl)c1` (stereo not drawn), for which the activation was -0.701%.

Consider `CCn1c(=O)n(CC)c2cc(N3CCCC3)c(NC(=O)c3ccccc3Br)cc21`, for which the activation is 36.9% (active).

As to `CCOc1ccc(C(=O)N2CCN(CCc3ccccn3)CC2)cc1`, the activation was 0.162%.

For the compound `CCc1cccc(CC)c1NC(=O)Cn1c(=O)c(-c2cc(C)ccc2NC(C)=O)nc2ccccc21`, the activation was 0.924%.

With `COc1ccccc1-c1ccnc2[nH]n(-c3ccccc3)c(=O)c12`, the activation was -0.0633%.

In the case of `Cc1cccc(CC(=O)N2CC(=O)Nc3ccc(F)cc3C2c2ccccc2)c1` (stereo not drawn), the activation is -0.521%.

On to `CCN(CCCNC(=O)c1ccc2c(c1)NC(=O)CN2C)c1cccc(C)c1`, for which the activation was 37.3% (active).

`COc1cc(NC(=O)c2nn(-c3ccc(C)cc3)c(=O)c3c2c2ccccc2n3C)cc(OC)c1OC`: the activation was -0.5%.

Consider `CC(C)(C)OC(=O)NCCCCCC(=O)N/N=C/c1coc2ccccc2c1=O`, for which the activation was 0%.

With `O=S(=O)(c1ccc(OCC(O)CN2CCN(c3ccccc3Cl)CC2)cc1)N1CCOCC1` (stereo not drawn), the activation is -0.884%.

Turning to `Cc1cc(C)c(/C=C2\C(=O)Nc3ccccc32)[nH]1`, the activation was 39.4% (active).

As to `CCCCC(=O)NNC(=S)NC(=O)C(c1ccccc1)c1ccccc1`, the activation is 52.5% (active).

Take `Cc1ccccc1NC(=O)c1cc2c([nH]c1=O)CC(C)(C)CC2=O`: the activation was 0.0984%.

In the case of `CS(=O)(=O)c1ccc(Cl)c(NC(=O)COC(=O)c2cccc(S(=O)(=O)N3CCCC3)c2)c1`, the activation was -0.318%.

As to `CCOc1cc(-c2nnc(SCC(=O)NC3CCCC3)nc2-c2ccc(OC)c(OCC)c2)ccc1OC`, the activation is 0.392%.

For `Cc1cccn2c(=O)c(/C=C(\C#N)C(N)=O)c(N3CCCCCC3)nc12`, the activation is -0.181%.

On to `O=C(NC1CC(=O)N(c2ccc(F)cc2)C1)C1CCCCC1` (stereo not drawn), for which the activation is 1.31%.

As to `CCn1c2ccccc2c2nnc(SCC(=O)O)nc21`, the activation was -0.808%.

Consider `COc1ccc(CNC(=O)CS(=O)Cc2nc(-c3cccc(C)c3)oc2C)cc1` (stereo not drawn), for which the activation was -0.737%.

As for `COc1cccc(NC(=O)C2CCCN(c3ncnc4c3nc3n4CCCCC3)C2)c1` (stereo not drawn), the activation was 60.2% (active).

In the case of `COc1ccc(N2CCN(S(=O)(=O)c3ccc(-c4coc(C)n4)cc3)CC2)cc1`, the activation is -0.462%.

As for `Cc1csc2nc(COC(=O)c3ccccc3NC(=O)c3ccccc3Cl)cc(=O)n12`, the activation is 0.344%.

With `Cn1c(=O)c2sccc2n2c(CCC(=O)NCc3ccccc3Cl)nnc12`, the activation is -0.258%.

On to `Cc1n[nH]c(C)c1S(=O)(=O)N1CCCC(C(=O)Nc2ccc(Br)cc2)C1` (stereo not drawn), for which the activation is 0.576% and 0.392%.

Take `CN1C(=O)c2[nH]nc(-c3ccc(F)cc3)c2C1c1ccccn1` (stereo not drawn): the activation was 1.23%.

For the compound `Cc1ccccc1Nc1nc(N)nc(CN2CCN(c3ccccn3)CC2)n1`, the activation was 38.5% (active).

Consider `CCC(=O)Nc1cccc(C(=O)OCc2cc(=O)n3nc(CC)sc3n2)c1`, for which the activation was 3.26%.

Regarding `CC1(c2ccc(Cl)cc2)NC(=O)N(CC(=O)c2ccc3c(c2)OCO3)C1=O` (stereo not drawn), the activation is 6.26%.

Regarding `Cn1c(=O)c(=O)n(C)c2cc(S(=O)(=O)NCCN3CCN(c4ccccc4F)CC3)ccc21`, the activation was 67.4% (active).

Regarding `OC(COc1cccc2ccccc12)CN1CCN(c2ccccn2)CC1` (stereo not drawn), the activation is 66.3% (active).

As to `COc1ccccc1-c1noc(-c2ccc(NCc3ccccc3)c([N+](=O)[O-])c2)n1`, the activation was -0.924%.

For the compound `COc1cc(Cl)c(NC(=O)C(NS(=O)(=O)c2cccs2)C(C)C)c(OC)c1` (stereo not drawn), the activation is 0.0329%.

On to `CC(CCc1ccccc1)NC(=O)c1cnc(Cl)c(Cl)c1` (stereo not drawn), for which the activation is -0.256%.

Regarding `COc1ccccc1NC(=O)C(=O)c1cc(C)n(-c2ccccc2F)c1C`, the activation was -1.58%.

As to `CCOc1ccc(N(CC)C(=O)c2noc3c2COc2ccc(C)cc2-3)cc1`, the activation is 0.123%.

As to `N#C/C(=C/c1ccc(N2CCCCC2)o1)C(=O)NCCc1c[nH]c2ccccc12`, the activation was 38.7% (active).

For the compound `N#C/C(=C/c1ccc(N2CCOCC2)o1)C(=O)N1CCOCC1`, the activation was 7.75%.

Regarding `O=C(NCc1cccs1)C1CCN(S(=O)(=O)c2ccc(Cl)cc2)CC1`, the activation was 0.13%.

Consider `Cc1ccc(CN2C(=O)N/C(=C/c3cc(C)n(-c4ccccn4)c3C)C2=O)cc1`, for which the activation is -1.58%.

For the compound `CCOC(=O)N1CCN(Cc2nc3cc(NC(C)=O)ccc3n2C)CC1`, the activation is 0.585%.

With `O=C(COc1ccc(Cl)cc1)Nc1ccc(-c2nc3cc(Cl)ccc3o2)c(O)c1`, the activation was 1.1%.

As to `CCn1c(=O)c(=O)n(CC)c2cc(N3CCCCC3)c(NC(=O)c3ccc(Cl)cc3)cc21`, the activation was -0.0698%.

Take `COc1ccccc1Cc1nc2ccccc2nc1SCC(=O)N1CCCc2ccccc21`: the activation was 1.06%.

On to `Cc1cccc(NC(=O)CN(c2ccc(C(C)C)cc2)S(=O)(=O)c2c(C)nn(C)c2C)c1C`, for which the activation is 0.387%.

Regarding `O=C(CN1CCN(C(=O)c2ccco2)CC1)Nc1ccc(Cl)c(C(F)(F)F)c1`, the activation was -0.254%.

Take `Cc1ccccc1-n1c(C)cc(/C=C2\NC(=O)NC2=O)c1C`: the activation is -0.336%.

On to `O=C(c1cc2ccccc2o1)N1CCN(Cc2ccccc2)CC1`, for which the activation is 0.213%.

For the compound `COc1cc(OC)cc(C(=O)N[C@H](C(=O)Nc2nc3ccccc3[nH]2)C(C)C)c1`, the activation was 0.237%.

As to `Oc1c(C(c2ccc(F)cc2)N2CCN(Cc3ccccc3)CC2)sc2nc(-c3ccco3)nn12` (stereo not drawn), the activation was 0.375%.

In the case of `CCOC(=O)c1c(C)[nH]c(C)c1S(=O)(=O)NCC(=O)NCc1cccc(C)c1`, the activation is 0.112%.

`O=C(NCc1ccc(F)cc1)c1ccc(Cn2c(SCc3ccc(F)cc3)nc3cccnc32)cc1`: the activation is 1.06%.

As to `O=C(CNS(=O)(=O)c1ccccc1)N1CCN(C(=O)c2ccco2)CC1`, the activation is 0.7%.

Consider `CC(CCc1ccccc1)NCC(O)c1cccc([N+](=O)[O-])c1` (stereo not drawn), for which the activation is 59.5% (active).

For the compound `O=C(NCCCN1CCCCCC1)C1CC(=O)N(C2CCCC2)C1` (stereo not drawn), the activation is 0.131%.

In the case of `O=C(c1ccc(Cl)cc1)c1ccc(OCC(O)CN2CCCCC2)cc1` (stereo not drawn), the activation is 0.406%.

`Cc1ccc(Cl)cc1NC(=O)CSc1nccn1C`: the activation is -0.262%.

In the case of `Cc1ccccc1N1CCN(CCCOc2ccc3c(C)cc(=O)oc3c2)CC1`, the activation was 80.1% (active).

Regarding `CC(C)CCN1CCN(C/C=C/c2ccco2)CC1CCO` (stereo not drawn), the activation is -3.43%.

With `O=C(CNCc1cccs1)Nc1cc(S(=O)(=O)N2CCCC2)ccc1Cl`, the activation is 57.6% (active).

For the compound `Cc1ccccc1CNC(=O)C(=O)NCC(c1cccs1)S(=O)(=O)c1cccs1` (stereo not drawn), the activation was 0.367%.

For the compound `c1cnc(N2CCN(c3ccc4ccccc4n3)CC2)nc1`, the activation is 0.566%.

As to `CCCc1nc2c(c(=O)c3ccccc3n2C)c(=O)n1C1CCCCCC1`, the activation was 38.8% (active).

With `CCc1cc2c(cc3c(=O)n(CC(=O)NCCc4ccc(OC)c(OC)c4)ncn32)s1`, the activation is -0.234%.

As to `O=C(CN1CCCCCC1)Nc1ccc(S(=O)(=O)N2CCCCC2)cc1`, the activation was -2.81%.

For the compound `COc1ccc(CNC(=O)CCc2c(C)nn(-c3ccc(N4CCCC4)nn3)c2C)cc1`, the activation is -0.779%.

In the case of `Cc1cc(C)cc(NC(=O)CSc2nc3nccnc3c(=O)n2CCc2c[nH]c3ccccc23)c1`, the activation was 0.038%.

Regarding `Cc1ccc(C)c(N2CCN(Cc3nnc(-c4ccccc4)o3)CC2)c1`, the activation was 0.463%.
